Inconclusive results are not listed. The source made the active and inactive calls. Rule for the calls: active = hit-call score of the fitted dose curve at least 0.9, where 1 is the maximum; inconclusive = response in the unintended direction; inactive = score below 0.9.
Tests used:
[1] = biological target: Estrogen receptor (Homo sapiens) (UniProt P03372); test: OT_ER_ERaERa_1440: Odyssey Thera (OT) 24-hour HEK293T Protein-Complementation Assay for Estrogen Receptor-alpha/-alpha Homodimer (AID 2283349);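 note: hits raise fluorescence above DMSO for agonists and antagonists alike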
Chain of Estrogen receptor (Homo sapiens) (P03372 whole entry, looked up, the tested form may be a part): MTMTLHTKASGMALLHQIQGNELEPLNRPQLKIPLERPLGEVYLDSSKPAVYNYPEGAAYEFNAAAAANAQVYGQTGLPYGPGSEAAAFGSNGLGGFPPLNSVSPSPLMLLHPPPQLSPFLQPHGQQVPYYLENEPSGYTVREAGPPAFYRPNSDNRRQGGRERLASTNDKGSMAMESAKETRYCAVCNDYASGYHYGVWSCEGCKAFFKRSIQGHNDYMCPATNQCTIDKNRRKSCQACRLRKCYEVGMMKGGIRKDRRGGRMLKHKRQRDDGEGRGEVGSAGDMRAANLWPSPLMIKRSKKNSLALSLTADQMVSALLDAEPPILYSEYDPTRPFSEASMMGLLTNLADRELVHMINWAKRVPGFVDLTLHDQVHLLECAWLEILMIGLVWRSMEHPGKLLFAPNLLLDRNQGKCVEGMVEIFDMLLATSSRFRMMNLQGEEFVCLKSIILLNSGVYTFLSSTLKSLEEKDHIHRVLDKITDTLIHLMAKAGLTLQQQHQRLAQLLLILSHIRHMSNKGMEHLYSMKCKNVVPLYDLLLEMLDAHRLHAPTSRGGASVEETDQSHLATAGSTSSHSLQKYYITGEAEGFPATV
Procedure, shortened: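 HEK293T cells stably expressing the human ER alpha ligand-binding domain (aa 310-547) as a homodimer PCA were dosed for 24 hours. Fluorescence intensity was read by laser scanning cytometry, and gain of signal was fitted relative to DMSO vehicle.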

[2] = biological target: Estrogen receptor (Homo sapiens) (UniProt P03372); test: OT_ER_ERaERa_0480: Odyssey Thera (OT) 8-hour HEK293T Protein-Complementation Assay for Estrogen Receptor-alpha/-alpha Homodimer (AID 2283351);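 note: rise in fluorescence from reassembled reporter fragments on ERα LBD homodimer in nucleus or whole cell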
Procedure, shortened: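 HEK293T, stable ERα LBD (aa 310-547) PCA homodimer; 8 h compound exposure; fluorescence intensity, laser scanning cytometer; positive fitting direction, DMSO baseline.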

[3] = biological target: T1, Estrogen receptor (Homo sapiens) + Estrogen receptor beta (Homo sapiens) (UniProt P03372+Q92731); test: OT_ER_ERaERb_0480: Odyssey Thera (OT) 8-hour HEK293T Protein-Complementation Assay for Estrogen Receptor-alpha/-beta Heterodimer (AID 2283352)
T1 sequence (P03372 whole entry, looked up, the tested form may be a part): as above
T1 sequence (Q92731 whole entry, looked up, the tested form may be a part): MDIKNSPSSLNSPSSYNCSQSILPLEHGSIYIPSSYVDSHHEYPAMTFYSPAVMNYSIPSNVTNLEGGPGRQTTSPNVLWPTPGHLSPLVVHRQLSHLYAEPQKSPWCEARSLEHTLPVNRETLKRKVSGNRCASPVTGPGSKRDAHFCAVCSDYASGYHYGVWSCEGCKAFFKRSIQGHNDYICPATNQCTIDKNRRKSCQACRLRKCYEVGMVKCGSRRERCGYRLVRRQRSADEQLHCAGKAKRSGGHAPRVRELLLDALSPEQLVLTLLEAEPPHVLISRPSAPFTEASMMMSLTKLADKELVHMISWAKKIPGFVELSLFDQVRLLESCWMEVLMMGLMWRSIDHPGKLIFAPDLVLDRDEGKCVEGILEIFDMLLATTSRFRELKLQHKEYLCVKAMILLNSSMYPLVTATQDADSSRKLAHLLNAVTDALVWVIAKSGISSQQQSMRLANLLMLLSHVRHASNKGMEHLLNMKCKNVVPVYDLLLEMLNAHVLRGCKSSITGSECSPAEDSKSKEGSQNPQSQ
Procedure, shortened: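 HEK293T protein-fragment complementation assay of ER-alpha/ER-beta LBD heterodimerisation, read 8 h after dosing. Mean nuclear/cytoplasmic fluorescence intensity measured by laser scanning cytometry; gain of signal fitted relative to DMSO.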

[4] = biological target: Androgen Receptor/SRC-1 Co-activator, AR (gene 367) (UniProt P10275); test: OT_AR_ARSRC1_0960: Odyssey Thera (OT) 16-hour HEK293T Protein-Complementation Assay for Androgen Receptor/SRC-1 Co-activator (AID 2283353);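 note: actives raise the signal above DMSO so potency reflects increased AR and SRC-1 complex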
Chain of Androgen Receptor/SRC-1 Co-activator, AR (gene 367) (P10275 whole entry, looked up, the tested form may be a part): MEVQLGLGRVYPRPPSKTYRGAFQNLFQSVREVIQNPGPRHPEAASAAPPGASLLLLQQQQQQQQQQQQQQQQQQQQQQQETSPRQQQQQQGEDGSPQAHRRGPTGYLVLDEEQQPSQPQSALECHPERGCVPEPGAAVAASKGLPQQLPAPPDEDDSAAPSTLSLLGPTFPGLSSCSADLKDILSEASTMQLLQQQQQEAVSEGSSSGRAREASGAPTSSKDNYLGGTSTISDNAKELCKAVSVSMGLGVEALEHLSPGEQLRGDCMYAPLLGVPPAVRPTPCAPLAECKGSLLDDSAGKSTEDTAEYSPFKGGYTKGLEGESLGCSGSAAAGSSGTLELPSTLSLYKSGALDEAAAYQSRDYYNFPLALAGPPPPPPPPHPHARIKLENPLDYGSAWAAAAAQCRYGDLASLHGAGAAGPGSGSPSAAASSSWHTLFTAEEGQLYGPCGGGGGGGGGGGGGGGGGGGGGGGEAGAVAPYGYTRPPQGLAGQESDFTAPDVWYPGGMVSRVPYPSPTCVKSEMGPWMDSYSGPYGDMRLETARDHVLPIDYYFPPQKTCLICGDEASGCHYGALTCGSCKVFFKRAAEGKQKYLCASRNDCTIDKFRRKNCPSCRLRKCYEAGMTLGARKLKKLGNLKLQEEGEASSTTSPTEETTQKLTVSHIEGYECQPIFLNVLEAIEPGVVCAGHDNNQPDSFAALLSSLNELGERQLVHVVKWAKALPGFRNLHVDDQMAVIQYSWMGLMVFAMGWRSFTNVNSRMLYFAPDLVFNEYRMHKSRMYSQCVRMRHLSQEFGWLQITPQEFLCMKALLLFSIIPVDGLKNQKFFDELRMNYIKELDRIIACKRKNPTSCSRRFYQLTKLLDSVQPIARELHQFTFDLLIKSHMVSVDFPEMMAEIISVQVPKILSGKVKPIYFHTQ
Procedure, shortened: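 Split-Venus PCA, AR/SRC-1 fusions, stable HEK293T; 16 h compound exposure; imaged at 488 and 635 nm; N/C ratio (488 nm channel), min 400 cells/image; positive-direction fit, DMSO baseline.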

[5] = biological target: Androgen Receptor/SRC-1 Co-activator, AR (gene 367) (UniProt P10275); test: OT_AR_ARSRC1_0480: Odyssey Thera (OT) 8-hour HEK293T Protein-Complementation Assay for Androgen Receptor/SRC-1 Co-activator (AID 2283354);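 note: hits raise the complementation signal above DMSO so AC50 marks enhancers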
Procedure, shortened: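 HEK293T cells stably expressing AR and SRC-1 fused to Venus YFP fragments, imaged 8 h after dosing. Complementation fluorescence scored as nuclear/cytoplasmic ratio at 488 nm in at least 400 cells per image; gain fitted versus DMSO.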

[6] = biological target: T1, Estrogen receptor (Homo sapiens) + Estrogen receptor beta (Homo sapiens); test: OT_ER_ERaERb_1440: Odyssey Thera (OT) 24-hour HEK293T Protein-Complementation Assay for Estrogen Receptor-alpha/-beta Homodimer (AID 2283356);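 note: heteromer of ER alpha and ER beta binding domains; hits raise reporter fluorescence and both agonists and antagonists give an increase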
Procedure, shortened: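 HEK293T stably expressing a PCA of ER alpha LBD (aa 310-547) and ER beta LBD (aa 263-489). After 24 h compound exposure, mean fluorescence intensity in nucleus (agonists) or nucleus and cytoplasm (antagonists) measured by laser scanning cytometry versus vehicle.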

[7] = biological target: Estrogen receptor beta (Homo sapiens) (UniProt Q92731); test: OT_ER_ERbERb_0480: Odyssey Thera (OT) 8-hour HEK293T Protein-Complementation Assay for Estrogen Receptor-beta/-beta Homodimer (AID 2283357);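 note: active means signal gain over DMSO baseline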
Chain of Estrogen receptor beta (Homo sapiens) (Q92731 whole entry, looked up, the tested form may be a part): as the sequence (Q92731 whole entry, looked up, the tested form may be a part) above
Procedure, shortened: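 Fluorescence intensity, nuclear for agonists and nuclear plus cytoplasmic for antagonists, was quantified by laser scanning cytometry versus vehicle after 8 h treatment. The cells were HEK293T stably carrying ER beta LBD fragment-complementation partners.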

[8] = biological target: Estrogen receptor (Homo sapiens) (UniProt P03372); test: NVS_NR_hER: NovaScreen (NVS) Nuclear Receptor Binding Assay for human Estrogen Receptor (ER) (AID 2283348)
Procedure, shortened: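 Radioligand competitive displacement binding to estrogen receptor from MCF7 extract, cell-free; 18 h after dosing, scintillation read-out. Primary screen in duplicate at 25 uM; actives followed up in concentration series; loss of signal vs DMSO.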

[9] = biological target: rat Mineralocorticoid Receptor (MR), Nr3c2 (gene 25672) (UniProt P22199); test: NVS_NR_rMR: NovaScreen (NVS) Nuclear Receptor Binding Assay for rat Mineralocorticoid Receptor (MR) (AID 2283355)
Chain of rat Mineralocorticoid Receptor (MR), Nr3c2 (gene 25672) (P22199 whole entry, looked up): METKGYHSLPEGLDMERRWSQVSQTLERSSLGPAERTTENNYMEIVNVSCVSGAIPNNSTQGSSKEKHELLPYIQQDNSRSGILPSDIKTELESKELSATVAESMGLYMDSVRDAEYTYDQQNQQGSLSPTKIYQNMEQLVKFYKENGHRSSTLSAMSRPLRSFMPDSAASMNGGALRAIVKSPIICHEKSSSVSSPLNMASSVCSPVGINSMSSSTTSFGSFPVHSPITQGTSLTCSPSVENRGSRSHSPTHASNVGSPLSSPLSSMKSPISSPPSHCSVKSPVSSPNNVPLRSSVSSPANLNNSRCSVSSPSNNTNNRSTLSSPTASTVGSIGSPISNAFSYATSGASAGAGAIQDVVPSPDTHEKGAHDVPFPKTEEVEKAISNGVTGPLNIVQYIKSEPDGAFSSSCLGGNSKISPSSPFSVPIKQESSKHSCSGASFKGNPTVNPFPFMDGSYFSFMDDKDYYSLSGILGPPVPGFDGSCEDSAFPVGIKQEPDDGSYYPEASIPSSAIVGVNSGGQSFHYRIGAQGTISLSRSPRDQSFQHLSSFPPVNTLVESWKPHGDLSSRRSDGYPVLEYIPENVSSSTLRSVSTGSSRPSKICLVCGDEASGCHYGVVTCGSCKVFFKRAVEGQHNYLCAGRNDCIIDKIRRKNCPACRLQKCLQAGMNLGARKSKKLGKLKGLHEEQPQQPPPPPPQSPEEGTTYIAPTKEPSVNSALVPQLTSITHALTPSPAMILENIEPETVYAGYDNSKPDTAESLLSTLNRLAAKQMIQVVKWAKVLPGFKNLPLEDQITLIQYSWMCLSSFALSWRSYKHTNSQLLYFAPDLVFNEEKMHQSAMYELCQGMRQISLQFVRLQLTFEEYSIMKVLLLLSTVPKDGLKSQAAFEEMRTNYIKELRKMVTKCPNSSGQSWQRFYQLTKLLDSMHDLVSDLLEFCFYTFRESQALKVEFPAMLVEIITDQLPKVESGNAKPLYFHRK
Procedure, shortened: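 Cell-free radioligand binding to mineralocorticoid receptor from adrenalectomized rat brain supernatant, scintillation counting after 24 h. Primary screen in duplicate at 25 uM; actives retested in concentration series. Loss of specific binding versus DMSO.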

[10] = biological target: Bile acid receptor (Homo sapiens) (UniProt Q96RI1); test: NVS_NR_hFXR_Antagonist: NovaScreen (NVS) Nuclear Receptor Binding Assay for human Farnesoid X Receptor Antagonism (FXR) (AID 2283350)
Chain of Bile acid receptor (Homo sapiens) (Q96RI1 whole entry, looked up): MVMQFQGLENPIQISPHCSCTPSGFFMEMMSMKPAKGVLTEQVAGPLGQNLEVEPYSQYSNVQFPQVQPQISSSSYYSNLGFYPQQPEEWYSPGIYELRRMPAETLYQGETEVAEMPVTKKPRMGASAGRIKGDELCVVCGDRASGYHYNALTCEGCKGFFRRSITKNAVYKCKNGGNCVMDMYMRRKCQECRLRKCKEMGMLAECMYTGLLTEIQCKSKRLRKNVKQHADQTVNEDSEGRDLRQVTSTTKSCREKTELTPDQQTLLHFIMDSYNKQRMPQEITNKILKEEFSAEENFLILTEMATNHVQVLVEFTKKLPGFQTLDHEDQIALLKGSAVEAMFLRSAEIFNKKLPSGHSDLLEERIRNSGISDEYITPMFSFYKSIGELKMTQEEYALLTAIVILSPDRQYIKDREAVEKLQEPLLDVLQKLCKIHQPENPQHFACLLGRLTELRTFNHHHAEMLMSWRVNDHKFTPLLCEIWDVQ
Procedure, shortened: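 Cell-free TR-FRET ligand-binding read-out on human FXR (NR1H4) in antagonist mode, measured 1 h after dosing. Primary screen in duplicate at 25 uM, actives retested in concentration series; signal loss scored versus DMSO.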

Measured: AC50

CCOP(=O)(OCC)Oc1nc(Cl)c(Cl)cc1Cl
active: [4] 33.2 µM
not listed: [8] | [9] | [10]
inactive: all other assays above

CC(C)=CC1C(C(=O)OCc2coc(Cc3ccccc3)c2)C1(C)C (stereo unspecified)
inactive: [8] | [2]

CCOc1nc(C(Cl)(Cl)Cl)ns1
inactive: [1] | [2] | [3] | [9] | [6] | [7]

COCc1cnc(C2=NC(C)(C(C)C)C(=O)N2)c(C(=O)O)c1 (stereo unspecified)
active: [10] 30.3 µM
not listed: [8] | [9]
inactive: all other assays above

CCCCC(C#N)(Cn1cncn1)c1ccc(Cl)cc1 (stereo unspecified)
inactive: [8] | [2]

COP(=O)(OC)O/C(C)=C/C(=O)N(C)C
inactive: [1] | [2] | [3] | [6] | [7]

CN/C(=N\[N+](=O)[O-])NCc1cnc(Cl)s1
inactive: [1] | [2] | [3] | [6]

CC1(C)C(C=C(Cl)Cl)C1C(=O)OC(C#N)c1cccc(Oc2ccccc2)c1 (stereo unspecified)
inactive: [8] | [2] | [3] | [6] | [7]

COC(=O)c1c(C(F)F)nc(C(F)(F)F)c(C2=NCCS2)c1CC(C)C
active: [3] 17.2 µM
not listed: [8] | [9] | [10]
inactive: all other assays above

CCN(CC)c1nc(C)cc(OP(=S)(OC)OC)n1
active: [3] 19.9 µM | [6] 34.9 µM | [7] 30.7 µM
inactive: [8] | [2]

Cc1nc(N(C)C)nc(OC(=O)N(C)C)c1C
inactive: [1] | [2] | [3] | [6] | [7]

Cc1c(COC(=O)[C@@H]2[C@H](/C=C(\Cl)C(F)(F)F)C2(C)C)cccc1-c1ccccc1
inactive: [8] | [2] | [3] | [7]
active: [6] 72.3 µM

CCNP(=S)(OC)O/C(C)=C/C(=O)OC(C)C (stereo unspecified)
inactive: [1] | [2] | [6] | [7]

Nc1cnn(-c2ccccc2)c(=O)c1Cl
inactive: [8] | [1] | [2] | [3] | [6] | [7]

CCOC(=O)C(C)OC(=O)c1cc(Oc2ccc(C(F)(F)F)cc2Cl)ccc1[N+](=O)[O-] (stereo unspecified)
inactive: [1] | [2] | [3] | [6] | [7]

Cn1c(-c2ccccc2)cc(-c2ccccc2)[n+]1C
inactive: [1] | [2] | [3] | [7]

CCOP(=S)(OCC)Oc1nc(Cl)n(C(C)C)n1
inactive: [1] | [2]

CNC(=O)Oc1cccc2ccccc12
inactive: [8] | [1] | [2]

OC(c1ccc(Cl)cc1)(c1ccc(Cl)cc1)C(Cl)(Cl)Cl
active: [3] 11.8 µM | [6] 11.9 µM | [7] 12 µM
inactive: [8] | [1] | [10] | [2]

COc1cc(OC)nc(NC(=O)NS(=O)(=O)c2ncccc2OCC(F)(F)F)n1
inactive: [1] | [2] | [3] | [6] | [7]

CCOc1cc(C(C)(C)C)ccc1C1COC(c2c(F)cccc2F)=N1 (stereo unspecified)
inactive: [1] | [3] | [9] | [6] | [7]
active: [4] 20.1 µM | [5] 20.4 µM

CCNC(=O)NC(=O)C(C#N)=NOC
inactive: [10] | [2]

CS(=O)(=O)c1cc(C(F)(F)F)ccc1C(=O)c1cnoc1C1CC1
inactive: [2] | [3] | [6] | [7]

CCCCOCN(C(=O)CCl)c1c(CC)cccc1CC
inactive: [2] | [6] | [7]
active: [4] 21.8 µM | [5] 50 µM

COCC(=O)N(c1c(C)cccc1C)C(C)C(=O)OC (stereo unspecified)
inactive: [1] | [3] | [6] | [7]

N#CN=C1SCCN1Cc1ccc(Cl)nc1
inactive: [2]

CC(C)N1C(=O)N(c2ccccc2)CSC1=NC(C)(C)C
inactive: [2] | [3] | [5] | [6]
active: [4] 62.9 µM | [7] 21.1 µM

O=c1n(Cl)c(=O)n(Cl)c(=O)n1Cl
inactive: [2] | [6] | [7]

CC(C)N1C(=O)c2ccccc2NS1(=O)=O
inactive: [2] | [9]

Nc1c(Cl)c(F)nc(OCC(=O)O)c1Cl
inactive: [2] | [3] | [4] | [5] | [6] | [7]

C=CCOC(=O)C(C)(C)OC(=O)c1cc(-n2c(=O)cc(C(F)(F)F)n(C)c2=O)ccc1Cl
inactive: [1] | [3] | [6] | [7]

CSC(=O)c1c(C(F)F)nc(C(F)(F)F)c(C(=O)SC)c1CC(C)C
inactive: [2]
active: [3] 31.9 µM | [6] 31 µM | [7] 18.1 µM

CCN(CC)C(=O)C(C)Oc1cccc2ccccc12 (stereo unspecified)
inactive: [2] | [3] | [6] | [7]

Cc1ccc(N=CN(C)C=Nc2ccc(C)cc2C)c(C)c1
inactive: [2] | [6] | [7]

N#Cc1c[nH]cc1-c1cccc2c1OC(F)(F)O2
inactive: [2]

Nc1c(Cl)c(Cl)nc(C(=O)O)c1Cl
inactive: [2] | [3] | [6] | [7]

COc1cc(Cl)c(OC)cc1Cl
inactive: [2] | [3] | [6] | [7]

COC(=O)NC(=S)Nc1ccccc1NC(=S)NC(=O)OC
inactive: [2] | [3] | [6] | [7]

COCC(C)N(C(=O)CCl)c1c(C)csc1C (stereo unspecified)
inactive: [2] | [3] | [6]

C=C(C)CN(CC)c1c([N+](=O)[O-])cc(C(F)(F)F)cc1[N+](=O)[O-]
inactive: [2] | [7]
active: [3] 50 µM | [6] 79.2 µM

CC(C)Oc1cccc(NC(=O)c2ccccc2C(F)(F)F)c1
inactive: [3] | [6]

CC1(C)C(C(=O)OC(C#N)c2cccc(Oc3ccccc3)c2)C1(C)C (stereo unspecified)
inactive: [2] | [3] | [6] | [7]

COC(=O)N(C(=O)N1CO[C@@]2(C(=O)OC)Cc3cc(Cl)ccc3C2=N1)c1ccc(OC(F)(F)F)cc1
inactive: [2] | [3] | [4] | [5] | [6] | [7]

COP(=S)(OC)SCn1nnc2ccccc2c1=O
inactive: [2] | [3] | [4] | [5] | [6] | [7]

CCCC(=NOCC)C1=C(O)CC(CC(C)SCC)CC1=O (stereo unspecified)
inactive: [3] | [9] | [6] | [7]

COP(=S)(OC)Oc1ccc([N+](=O)[O-])c(C)c1
inactive: [10] | [2] | [3] | [6] | [7]

CNC(=O)N(C)c1nnc(C(C)(C)C)s1
inactive: [2] | [3] | [6]

Clc1nc(Cl)nc(Nc2ccccc2Cl)n1
inactive: [2] | [3] | [6] | [7]

CC(C)C1(C)N=C(c2ncccc2C(=O)O)NC1=O (stereo unspecified)
inactive: [10] | [2]

CC1(C)CCC(=Cc2ccc(Cl)cc2)C1(O)Cn1cncn1 (stereo unspecified)
active: [4] 16.3 µM | [5] 15.5 µM
inactive: [2] | [3] | [6] | [7]

CCC(C)n1c(=O)[nH]c(C)c(Br)c1=O (stereo unspecified)
inactive: [2] | [3] | [6]

COC(=O)NS(=O)(=O)c1ccc(N)cc1
inactive: [3] | [9] | [6] | [7]

CS(=O)(=O)c1ccc(C(=O)C2C(=O)CCCC2=O)c([N+](=O)[O-])c1
inactive: [2] | [3] | [6] | [7]

COc1ccc(-c2ccccc2)cc1NNC(=O)OC(C)C
inactive: [3] | [4] | [5] | [9] | [6] | [7]

CC(C)Nc1nc(Cl)nc(NC(C)C)n1
inactive: [1] | [3] | [6]

O=C(O)c1c(Cl)ccc2cc(Cl)cnc12
inactive: [2] | [3] | [6] | [7]

O=C1C2CC=CCC2C(=O)N1SC(Cl)(Cl)Cl (stereo unspecified)
inactive: [2] | [3] | [6]

Reference: PubChem BioAssay (EPA / NIEHS)
